Inconclusive results are not listed. Some of the results follow. Entries that show only a call come without a potency. Activity calls are given as the source filed them. Unless noted, calls follow the shape of the dose curve; as a rule, active = well fitted curve in the direction sought with a large enough effect; inconclusive = small, poorly fitted or top-dose-only effect, or another doubt; inactive = no such curve, though single readings can be large; an effect the other way counts as inactive or inconclusive.
Legend:
[1] = S16 Schwann cell PMP22 intronic element firefly luciferase assay (AID 624032); also: nearly all actives have a fitted effect of over 30% in size
Outline: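 Rat S16 Schwann cells stably carrying a PMP22 intronic element-driven Fluc reporter were seeded overnight, then exposed to compounds for 24 h at 37 °C. Luminescence was normalized to PTC124 (positive control) and DMSO (0% activity).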

[2] = test system: CP260; assay: qHTS profiling for inhibitors of Plasmodium falciparum proliferation (AID 504749); also: nearly all actives have a fitted effect of over 60% in size; conditions: P. falciparum in erythrocytes, SYBR Green DNA, 72 h; series mostly up to 12.8 µM
Outline: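 P. falciparum-infected erythrocytes (0.3% parasitemia, 2.5% hematocrit final) were exposed to compounds for 72 h at 37 C in 5% CO2, then lysed with SYBR Green buffer overnight at room temperature; parasite DNA fluorescence was normalized to artemisinin and DMSO controls.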

[3] = molecular target: Guanine nucleotide-binding protein G(i) subunit alpha-1 (Homo sapiens) (UniProt P63096); assay: qHTS Assay for Inhibitors of RGS12 GoLoco Motif Activity (Green Fluorophore) (AID 879);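 also: negative values mean loss of peptide binding seen as reduced polarization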
Outline: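 Fluorescence polarization assay: 50 nM Gαi1 with 10 nM FITC-labeled RGS12 GoLoco peptide in 10 mM Tris pH 7.5, 150 mM NaCl, 0.1 mM GDP, 0.05% NP40, 10 min at room temperature with compound.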

[4] = molecular target: Cytochrome P450 2C9 (Homo sapiens) (UniProt P11712); assay: qHTS Assay for Inhibitors and Substrates of Cytochrome P450 2C9 (AID 883); also: nearly all actives have a fitted effect of over 60% in size
Outline: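 A luminogenic readout tracked human CYP2C9 (10nM) converting deoxyluciferin (100uM, at KM) in 25mM KPO4 during 60 min at 37C with regenerated NADPH. Values normalized to 57uM sulphaphenazole as complete inhibition.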

[5] = qHTS Assay for Identification of Small Molecule Agonists for Thrombopoietin (TPO) Signaling Pathway (AID 917)
Outline: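 Luminescence from a Glycoprotein IIb promoter–driven luciferase reporter served as read-out in murine Ba/F3 cells carrying the human TPO receptor. Cells, deprived of IL-3 overnight, received compounds with 26 pM TPO and were incubated 24 hrs at 37 C.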

[6] = molecular target: Pyruvate kinase (Leishmania mexicana) (UniProt Q27686); assay: qHTS Validation Assay for Inhibitors of Leishmania Mexicana Pyruvate Kinase (AID 945)
Outline: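 Mutant LmPYK (E451W), 0.2 nM, plus 0.5 mM PEP and 0.1 mM ADP in 50 mM imidazole pH 7.2 containing 0.01% Tween 20 and 0.05% BSA. Incubated 1 h at room temperature; luminescence via PKLight, normalized to DMSO.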

[7] = molecular target: Pyruvate kinase PKM (Homo sapiens) (UniProt P14618); assay: qHTS Assay for Activators of Human Muscle Pyruvate Kinase (AID 954; active = well fitted curve in the direction sought with a large enough effect, not every such curve was filed as active)
Outline: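 Enzyme was run at intermediate activity so both inhibitors and activators could be detected. ATP formed from ADP and PEP by 0.1 nM human PKM2 during a 1 h room-temperature incubation was quantified by coupled luciferase luminescence.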

[8] = molecular target: Alpha-galactosidase A (Homo sapiens) (UniProt P06280); assay: Counterscreen for Glucocerebrosidase Inhibitors: qHTS Assay for Human alpha-Galactosidase at pH 4.5 (AID 992)
Outline: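 Read-out is 4-methylumbelliferone fluorescence (365 nm excitation, 440 nm emission) after a pH 10 NaOH/glycine stop. Reactions held 2 nM enzyme and 80 uM substrate at pH 4.5 for 20 min at room temperature.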

[9] = Confirmation and Secondary Assay for Modulators of Hemoglobin Beta Chain Splicing at IVS2 654 locus (AID 910);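 also: per-well total GFP intensity by laser scanning cytometry after 2-day treatment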
Outline: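 HeLa cells stably carrying EGFP interrupted by mutant beta-globin IVS2-654 intron (CMV-driven) were treated with compound for 2 days at 37C; corrected splicing was scored as total peak GFP intensity per well (488 nm excitation, 500-520 nm emission).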

[10] = molecular target: Cytochrome P450 2C9 (Homo sapiens) (UniProt P11712); assay: Cytochrome P450 family 2 subfamily C member 9 (CYP2C9) small molecule antagonists: luciferase biochemical (cell-free) qHTS assay (AID 1645842; active = well fitted curve in the direction sought with a large enough effect in the repeat runs; an effect the other way counts as inactive or inconclusive; also: potency is read from the fitted curve at half-maximal effect; nearly all actives have a fitted effect of over 55% in size)
Outline: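 Luminescence, after 20 min with luciferin detection reagent, reflected CYP2C9 turnover during a 1 h NADPH-driven reaction at 37C. Enzyme-substrate mix contained 0.4% bovine serum albumin and was preincubated with compound 10 min at room temperature.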

[11] = molecular target: Cytochrome P450 2D6 (Homo sapiens) (UniProt P10635); assay: qHTS Assay for Inhibitors and Substrates of Cytochrome P450 2D6 (AID 891); also: nearly all actives have a fitted effect of over 60% in size; also: potency is read from the fitted curve at half-maximal effect
Outline: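 Human CYP2D6 (5 nM) with 30 uM Luciferin-ME EGE (at Km) in 100 mM KPO4, compound preincubated 10 min, then NADPH regeneration system for 60 min at room temperature. Luciferin read by luminescence; normalized to 1.43 uM quinidine.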

[12] = molecular target: Cytochrome P450 2C19 (Homo sapiens) (UniProt P33261); assay: qHTS Assay for Inhibitors and Substrates of Cytochrome P450 2C19 (AID 899); also: nearly all actives have a fitted effect of over 60% in size; also: potency is read from the fitted curve at half-maximal effect
Outline: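 NADPH-dependent conversion of Luciferin-H EGE (10uM, at KM) by 5nM enzyme in 50mM KPO4, 60 min at 37C following 10 min compound preincubation. Stopped with luciferin detection buffer; luminescence read after 20 min.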

[13] = molecular target: DNA dC->dU-editing enzyme APOBEC-3G (Homo sapiens) (UniProt Q9HC16); assay: qHTS for inhibitors of Vif-A3G interactions: Validation (AID 588379)
Outline: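 HeLa cells stably expressing Vif and A3G-eYFP, 700 cells/well, incubated overnight at 37 deg C, then exposed to compound overnight at 37 deg C. Inhibition of Vif-mediated degradation read as increased yellow fluorescence (Ex 488/Em 500-530) by laser-scanning cytometry.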

[14] = molecular target: Cytochrome P450 2D6 (Homo sapiens) (UniProt P10635); assay: Cytochrome P450 family 2 subfamily D member 6 (CYP2D6) small molecule antagonists: luciferase biochemical (cell-free) qHTS assay (AID 1645840; active = well fitted curve in the direction sought with a large enough effect in the repeat runs; an effect the other way counts as inactive or inconclusive; also: nearly all actives have a fitted effect of over 55% in size; also: potency is read from the fitted curve at half-maximal effect)
Outline: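 P450-Glo luminescent screen: recombinant CYP2D6 enzyme–proluciferin substrate mix preincubated with compound 10 min at room temperature, then NADPH regeneration added for 1 h at room temperature. Detection reagent added for 20 min; luciferin light read as relative luminescence units.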

[15] = qHTS Assay for Identification of Small Molecule Agonists for Hypoxia Response Element Signaling Pathway (AID 914; active = well fitted activation curve with a large enough effect in the signal ratio, with a control signal flat, not every such curve was filed as active; the % refers to the signal ratio; also: potency is read from the fitted curve at half-maximal effect); conditions: ME-180 (cervical carcinoma) HRE-bla reporter, beta-lactamase ratio, CoCl2, 17 h; activation: stronger effect = higher value
Outline: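 Reporter activity (beta-lactamase, CCF4 460nm/530nm ratio) in HRE-bla ME-180 cells is recorded after 17 h compound exposure with EC50 CoCl2 at 37 degrees Celsius. AC50 values come from titration data.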

[16] = molecular target: Vitamin D3 receptor (Homo sapiens) (UniProt P11473); assay: qHTS for Inhibitors of the vitamin D receptor (VDR): Hit Validation in Primary Screen (AID 602199); conditions: VDR-coactivator inhibition assay, qHTS confirmation; also: potency is read from the fitted curve at half-maximal effect
Outline: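 Fluorescence polarization assay of VDR binding to Alexa 647-labelled SRC2-3 coactivator peptide: 800nM VDR with 5uM LG19078 agonist, compounds, 2 h at room temperature, read Ex 620 nm/Em 688 nm.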

[17] = molecular target: Vitamin D3 receptor (Homo sapiens) (UniProt P11473); assay: qHTS for Inhibitors of the vitamin D receptor (VDR): Hit Validation using a Fluorescein Assay (AID 602200); conditions: VDR-coactivator binding, fluorescein fluorescence polarization; also: potency is read from the fitted curve at half-maximal effect
Outline: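 Fluorescence polarization (Ex 495 nm/Em 520 nm) read after 2 h at room temperature, reporting disruption of binding between 1.5 uM VDR-LBD, liganded by 5 uM LG19078, and 5 nM fluorescein-labelled SRC2-3 coactivator peptide (final concentrations).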

[18] = molecular target: Vitamin D3 receptor (Homo sapiens) (UniProt P11473); assay: qHTS for Inhibitors of the vitamin D receptor (VDR): Hit Validation using a Beta-Lactamase Assay (AID 602202); also: potency is read from the fitted curve at half-maximal effect
Outline: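 Stably transfected HEK293 cells express a VDR–GAL4 DNA-binding-domain fusion driving a UAS beta-lactamase reporter, stimulated by agonist LG190178. Compounds were added 4 h after plating and incubated 18 h. A FRET beta-lactam substrate was then added for 2 h and cleaved substrate emission read at 447 nm.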

Cytochrome P450 2C9 (Homo sapiens), sequence (P11712 whole entry, looked up): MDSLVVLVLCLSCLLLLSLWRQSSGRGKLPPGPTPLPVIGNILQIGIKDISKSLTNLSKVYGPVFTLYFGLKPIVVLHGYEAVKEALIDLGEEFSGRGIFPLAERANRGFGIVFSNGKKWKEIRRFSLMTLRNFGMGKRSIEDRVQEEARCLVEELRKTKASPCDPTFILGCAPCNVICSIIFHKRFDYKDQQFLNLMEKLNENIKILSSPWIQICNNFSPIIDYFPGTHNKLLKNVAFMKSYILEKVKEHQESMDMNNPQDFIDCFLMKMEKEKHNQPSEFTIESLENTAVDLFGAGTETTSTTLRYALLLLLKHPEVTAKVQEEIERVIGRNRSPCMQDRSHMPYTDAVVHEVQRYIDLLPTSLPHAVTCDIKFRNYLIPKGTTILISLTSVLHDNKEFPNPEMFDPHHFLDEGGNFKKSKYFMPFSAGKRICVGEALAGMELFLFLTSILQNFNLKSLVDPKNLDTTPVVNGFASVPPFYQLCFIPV
Cytochrome P450 2C19 (Homo sapiens), sequence (P33261 whole entry, looked up): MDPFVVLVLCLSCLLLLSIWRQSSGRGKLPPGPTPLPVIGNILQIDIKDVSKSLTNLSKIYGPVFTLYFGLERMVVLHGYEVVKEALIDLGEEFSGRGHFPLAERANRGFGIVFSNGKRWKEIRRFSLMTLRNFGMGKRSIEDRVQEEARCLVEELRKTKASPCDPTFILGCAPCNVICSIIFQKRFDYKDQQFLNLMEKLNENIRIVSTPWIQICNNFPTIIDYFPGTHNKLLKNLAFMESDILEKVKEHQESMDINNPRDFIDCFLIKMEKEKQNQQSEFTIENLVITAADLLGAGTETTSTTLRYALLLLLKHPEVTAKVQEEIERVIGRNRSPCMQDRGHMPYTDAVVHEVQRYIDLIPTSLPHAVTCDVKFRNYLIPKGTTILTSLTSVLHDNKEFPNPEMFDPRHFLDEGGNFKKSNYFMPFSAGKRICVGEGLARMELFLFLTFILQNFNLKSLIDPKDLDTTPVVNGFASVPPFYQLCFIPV
Vitamin D3 receptor (Homo sapiens), sequence (P11473 whole entry, looked up, the tested form may be a part): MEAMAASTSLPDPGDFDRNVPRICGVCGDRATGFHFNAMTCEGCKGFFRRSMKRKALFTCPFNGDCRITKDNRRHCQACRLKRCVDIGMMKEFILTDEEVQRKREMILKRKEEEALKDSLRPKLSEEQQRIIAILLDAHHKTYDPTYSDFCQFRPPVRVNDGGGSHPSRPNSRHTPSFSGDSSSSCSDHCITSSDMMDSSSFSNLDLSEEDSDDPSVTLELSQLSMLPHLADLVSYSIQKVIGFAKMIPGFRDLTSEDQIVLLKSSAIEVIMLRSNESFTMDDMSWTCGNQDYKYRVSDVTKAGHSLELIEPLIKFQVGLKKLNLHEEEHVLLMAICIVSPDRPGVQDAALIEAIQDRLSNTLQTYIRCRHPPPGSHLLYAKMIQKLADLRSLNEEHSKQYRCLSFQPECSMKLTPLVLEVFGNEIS
Cytochrome P450 2D6 (Homo sapiens), sequence (P10635 whole entry, looked up): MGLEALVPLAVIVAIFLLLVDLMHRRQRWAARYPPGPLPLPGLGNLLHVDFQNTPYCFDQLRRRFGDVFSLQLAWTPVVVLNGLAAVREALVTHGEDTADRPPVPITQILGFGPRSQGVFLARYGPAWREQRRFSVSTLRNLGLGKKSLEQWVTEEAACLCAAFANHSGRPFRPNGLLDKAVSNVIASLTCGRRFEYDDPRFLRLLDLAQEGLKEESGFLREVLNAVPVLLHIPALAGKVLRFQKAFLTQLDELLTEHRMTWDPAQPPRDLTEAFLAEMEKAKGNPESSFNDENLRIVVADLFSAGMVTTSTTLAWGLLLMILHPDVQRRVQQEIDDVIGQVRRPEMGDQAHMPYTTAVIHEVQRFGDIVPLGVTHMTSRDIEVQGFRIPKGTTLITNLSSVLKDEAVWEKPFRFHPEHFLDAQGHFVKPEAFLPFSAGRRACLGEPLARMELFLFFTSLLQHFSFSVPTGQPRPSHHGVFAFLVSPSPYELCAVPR
DNA dC->dU-editing enzyme APOBEC-3G (Homo sapiens), sequence (Q9HC16 whole entry, looked up): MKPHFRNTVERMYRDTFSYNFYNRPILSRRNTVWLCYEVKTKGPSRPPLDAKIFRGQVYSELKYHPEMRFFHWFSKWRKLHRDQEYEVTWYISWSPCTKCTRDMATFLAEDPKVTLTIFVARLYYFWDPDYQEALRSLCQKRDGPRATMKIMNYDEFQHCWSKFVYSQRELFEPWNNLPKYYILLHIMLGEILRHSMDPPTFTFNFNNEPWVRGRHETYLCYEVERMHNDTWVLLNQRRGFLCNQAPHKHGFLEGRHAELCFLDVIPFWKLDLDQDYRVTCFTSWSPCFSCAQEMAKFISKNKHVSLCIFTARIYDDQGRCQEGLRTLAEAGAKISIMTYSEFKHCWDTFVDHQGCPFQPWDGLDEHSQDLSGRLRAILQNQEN
Alpha-galactosidase A (Homo sapiens), sequence (P06280 whole entry, looked up): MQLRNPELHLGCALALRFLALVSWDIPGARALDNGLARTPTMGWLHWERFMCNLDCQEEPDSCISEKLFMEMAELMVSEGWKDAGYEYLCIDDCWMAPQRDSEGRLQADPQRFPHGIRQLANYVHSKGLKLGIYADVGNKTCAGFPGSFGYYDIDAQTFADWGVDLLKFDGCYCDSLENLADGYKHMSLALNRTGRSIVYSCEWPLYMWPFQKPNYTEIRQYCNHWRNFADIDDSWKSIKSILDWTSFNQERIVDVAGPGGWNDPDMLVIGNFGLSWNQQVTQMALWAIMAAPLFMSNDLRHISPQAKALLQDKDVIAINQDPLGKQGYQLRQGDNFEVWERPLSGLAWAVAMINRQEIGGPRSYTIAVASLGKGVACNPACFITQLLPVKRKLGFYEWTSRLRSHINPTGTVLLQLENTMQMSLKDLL
Guanine nucleotide-binding protein G(i) subunit alpha-1 (Homo sapiens), sequence (P63096 whole entry, looked up): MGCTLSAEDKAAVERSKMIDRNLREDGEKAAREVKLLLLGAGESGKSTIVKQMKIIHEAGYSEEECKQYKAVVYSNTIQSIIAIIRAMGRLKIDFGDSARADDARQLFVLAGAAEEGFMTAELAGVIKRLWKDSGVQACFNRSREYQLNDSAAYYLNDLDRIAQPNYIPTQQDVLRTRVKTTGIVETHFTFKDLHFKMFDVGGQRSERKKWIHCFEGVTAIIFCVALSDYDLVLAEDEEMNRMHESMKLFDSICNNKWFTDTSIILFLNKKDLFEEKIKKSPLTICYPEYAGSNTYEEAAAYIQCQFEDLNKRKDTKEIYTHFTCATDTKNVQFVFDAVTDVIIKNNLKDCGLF
Pyruvate kinase (Leishmania mexicana), sequence (Q27686 2-499 E452W): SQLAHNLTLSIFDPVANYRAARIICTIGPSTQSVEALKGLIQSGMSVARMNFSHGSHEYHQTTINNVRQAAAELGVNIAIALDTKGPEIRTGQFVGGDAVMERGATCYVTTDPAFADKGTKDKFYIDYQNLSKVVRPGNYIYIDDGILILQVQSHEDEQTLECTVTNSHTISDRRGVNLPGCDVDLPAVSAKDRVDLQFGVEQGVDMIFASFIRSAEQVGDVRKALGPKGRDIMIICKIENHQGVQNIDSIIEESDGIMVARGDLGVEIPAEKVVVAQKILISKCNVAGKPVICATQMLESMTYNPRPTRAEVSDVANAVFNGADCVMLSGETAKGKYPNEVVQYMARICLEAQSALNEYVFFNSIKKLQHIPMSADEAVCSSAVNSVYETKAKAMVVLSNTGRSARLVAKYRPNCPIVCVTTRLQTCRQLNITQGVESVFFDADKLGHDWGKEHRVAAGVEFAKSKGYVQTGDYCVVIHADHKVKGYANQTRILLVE
Pyruvate kinase PKM (Homo sapiens), sequence (P14618 whole entry, looked up): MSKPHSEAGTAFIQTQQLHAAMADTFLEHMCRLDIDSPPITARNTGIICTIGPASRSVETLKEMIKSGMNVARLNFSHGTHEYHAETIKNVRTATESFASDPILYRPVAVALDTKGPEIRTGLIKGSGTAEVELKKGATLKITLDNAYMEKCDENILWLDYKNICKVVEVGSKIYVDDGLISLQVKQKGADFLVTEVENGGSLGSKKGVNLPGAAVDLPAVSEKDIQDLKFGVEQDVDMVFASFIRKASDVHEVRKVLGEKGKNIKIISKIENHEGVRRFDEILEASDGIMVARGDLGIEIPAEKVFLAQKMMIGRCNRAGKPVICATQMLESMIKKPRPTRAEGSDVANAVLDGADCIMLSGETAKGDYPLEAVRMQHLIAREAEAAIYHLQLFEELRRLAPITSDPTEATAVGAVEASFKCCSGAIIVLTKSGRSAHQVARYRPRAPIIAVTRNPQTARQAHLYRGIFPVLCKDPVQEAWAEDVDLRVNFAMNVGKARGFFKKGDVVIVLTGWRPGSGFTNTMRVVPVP

NC(N)=NC[C@@H]1COC2(CCCCC2)O1
Potency [1]: inactive | Potency [2]: inactive

Cc1ccccc1[C@@H](OCCN(C)C)c1ccccc1
Potency [3]: inactive | Potency [4]: inactive | outcome [5]: inactive | outcome [6]: inactive | outcome [7]: inactive | outcome [8]: inactive

CCN1C(=O)N[C@@H](c2ccccc2)C1=O
Potency [1]: inactive | Potency [2]: inactive

CCN[C@@H]1C[C@H](C)S(=O)(=O)c2sc(S(N)(=O)=O)cc21
Potency [1]: inactive | Potency [2]: inactive

CC1CC2C3CCC4=CC(=O)C=C[C@@]4(C)[C@]3(F)C(O)C[C@]2(C)[C@]1(O)C(=O)CO (some centres undefined)
Potency [9]: inactive

CC(=O)N(CC(O)CN(C(C)=O)c1c(I)c(C(=O)NC[C@@H](O)CO)c(I)c(C(=O)NC[C@@H](O)CO)c1I)c1c(I)c(C(=O)NC[C@@H](O)CO)c(I)c(C(=O)NC[C@@H](O)CO)c1I
Potency [2]: inactive

C1CCN2C[C@H]3C[C@H](CN4CCCCC34)C2C1 (some centres undefined)
Potency [9]: inactive

Cc1nnc(SCC(=O)NCc2ccccc2Cl)c2nn(-c3ccccc3)c(C)c12
Potency [10]: 3.01 µM (active)

c1csc(CNc2nc(-c3ccoc3)nc3ccccc23)c1
Potency [11]: 3.98 µM (active)

Nc1ncnc2c1ncn2C1OC(CO)C(O)C1O (centres undefined)
Potency [9]: inactive

O=c1c(O)c(-c2ccc(O)cc2)oc2ccccc12
Potency [9]: inactive

Cc1cccc(CNc2ccnc(-c3ccccc3Cl)n2)c1
Potency [12]: 1.26 µM (active)

COc1cccc(-c2cncnc2NCc2cccc(C)c2)c1
Potency [12]: 0.794 µM (active)

CCCCCCCNS(=O)(=O)c1cccc2c(Cl)cccc12
Potency [12]: 0.126 µM (active) | outcome [13]: inactive

Cc1ccc(Cn2c(C)c3cnn(CC(=O)NCc4ccccc4)c(=O)c3c2C)cc1
Potency [14]: 9.52 µM (active) | Potency [10]: 12 µM (active)

CCNc1ncc2nc(-c3ccc(F)cc3)c(=O)n(Cc3ccc(F)cc3)c2n1
Potency [15]: 1.58 µM (active)

CCCCOc1ccc(CN2C(=O)C(=O)c3cc(Br)cc(C)c32)cc1OC
Potency [16]: 10 µM (active) | Potency [17]: 8.91 µM (active) | Potency [18]: inactive

CCNc1ncc2nc(-c3ccc(F)cc3)c(=O)n(-c3ccccc3)c2n1
Potency [15]: 3.16 µM (active)

N#Cc1cccc(-c2cncnc2NCc2cccnc2)c1
Potency [12]: 3.98 µM (active)

Cn1cccc1C(=O)N1CCC2(CCCN(c3ncccn3)C2)CC1
Potency [11]: inactive | Potency [12]: inactive

Nc1ccccc1C(=O)CC(N)C(=O)O (centres undefined)
Potency [9]: inactive | outcome [13]: inactive

Nc1ccn(C2OC(CO)C(O)C2O)c(=O)n1 (centres undefined)
Potency [9]: inactive

COc1ccccc1-c1cc(C(F)(F)F)nc(S(=O)(=O)CCCC(=O)Nc2ccc(F)cc2F)n1
Potency [16]: 4.47 µM (active) | Potency [17]: 8.91 µM (active) | Potency [18]: 18.4 µM (active)

CCOc1ccc(NC(=O)c2c(NC(=O)Cc3ccccc3)sc3c2CCC(C)C3)cc1 (centres undefined)
Potency [16]: 5.62 µM (active) | Potency [17]: 8.91 µM (active) | Potency [18]: inactive

CCOC(=O)c1ccc(NC(=O)CSc2nc3c([nH]c4ccccc43)c(=O)n2C)cc1
Potency [14]: inactive | Potency [10]: 3.01 µM (active)
